For this experiment, the target named is T1, Methionyl-tRNA synthetase, putative (Leishmania donovani (strain BPK282A1)) (UniProt E9BF75).
T1 sequence (whole entry): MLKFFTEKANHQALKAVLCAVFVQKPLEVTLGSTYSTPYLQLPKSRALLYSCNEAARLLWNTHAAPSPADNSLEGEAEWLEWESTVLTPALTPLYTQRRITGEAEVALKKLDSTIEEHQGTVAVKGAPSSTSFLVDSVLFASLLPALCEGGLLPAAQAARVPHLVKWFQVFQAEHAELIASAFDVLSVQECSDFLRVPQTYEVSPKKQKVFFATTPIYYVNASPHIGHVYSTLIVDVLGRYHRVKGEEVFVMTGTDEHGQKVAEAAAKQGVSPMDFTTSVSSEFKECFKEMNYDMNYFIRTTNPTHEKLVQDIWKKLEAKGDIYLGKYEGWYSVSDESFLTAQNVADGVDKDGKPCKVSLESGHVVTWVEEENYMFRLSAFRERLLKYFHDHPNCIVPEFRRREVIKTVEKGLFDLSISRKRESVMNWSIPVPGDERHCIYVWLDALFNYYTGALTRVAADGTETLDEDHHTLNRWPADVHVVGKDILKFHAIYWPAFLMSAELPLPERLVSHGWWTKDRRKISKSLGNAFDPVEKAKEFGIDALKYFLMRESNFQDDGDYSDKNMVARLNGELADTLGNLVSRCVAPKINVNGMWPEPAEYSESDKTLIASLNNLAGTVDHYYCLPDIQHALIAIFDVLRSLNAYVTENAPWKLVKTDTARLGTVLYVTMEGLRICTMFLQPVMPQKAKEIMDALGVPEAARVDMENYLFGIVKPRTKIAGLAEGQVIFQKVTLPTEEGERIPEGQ
Kind of experiment: Leishmania donovani Methionine tRNA synthetase (LdMetRS):v7. Dose response assay. The class given is functional. More on the design: conc 80 nM, time 150 minutes.

For the molecule `Cn1ncc2c(NC3CCCCC3O)nc(Nc3ccc(F)c(F)c3)nc21` (stereo unspecified), the PXC50 turned out to be 5.31 (BOTTOM -1.097292769, HILLSLOPE 1.183920675, MAX_EFFECT 57.48218527, TOP 58.96974935); 5.4 (BOTTOM -1.326166196, HILLSLOPE 1.398612708, MAX_EFFECT 60.37735849, TOP 61.95804926); 5.35 (BOTTOM -2.072986449, HILLSLOPE 1.170002512, MAX_EFFECT 60.08583691, TOP 62.14142479).
`CNC(=O)CNc1nc(Nc2ccc(F)c(F)c2)nc2c1cnn2C`: the PXC50 worked out at 4.45 (BOTTOM -2.014141631, HILLSLOPE 0.719425381, MAX_EFFECT 67.11798839, TOP 100.0); 4.36 (BOTTOM -2.647341189, HILLSLOPE 0.864486673, MAX_EFFECT 64.80686695, TOP 100.0); 4.35 (BOTTOM -5.796593818, HILLSLOPE 0.871793388, MAX_EFFECT 66.50831354, TOP 100.0).
For the molecule `Cc1ccc(CSc2nc(N)cc(NCC(=O)N3CCNCC3)n2)cc1`, the PXC50 (BOTTOM -2.199449509, HILLSLOPE 1.075485519, MAX_EFFECT 68.11594203, TOP 100.0) was found to be 4.29; the PXC50 (BOTTOM -2.347869122, HILLSLOPE 1.011463002, MAX_EFFECT 66.66666667, TOP 100.0) worked out at 4.27; the PXC50 (BOTTOM -6.039839519, HILLSLOPE 1.064095709, MAX_EFFECT 59.36952715, TOP 57.65563111) came to 4.81.
In the case of `NS(=O)(=O)c1cccnc1Nc1cc(C(=O)N2CCC2)cc(C(F)(F)F)c1`, the PXC50 is below 4 (MAX_EFFECT 2.375296912), below 4 (MAX_EFFECT 5.755395683) and below 4 (MAX_EFFECT -0.429184549).
For `Cn1ccnc1CN(CCO)C(=O)C1CCN(C(=O)C2CC2)CC1`, the PXC50 was below 4 (MAX_EFFECT 3.401360544), below 4 (MAX_EFFECT 4.347826087) and below 4 (MAX_EFFECT 10.33274956).
In the case of `CNS(=O)(=O)c1cccnc1Nc1cccc(C(F)(F)F)c1`, the PXC50 is below 4 (MAX_EFFECT 3.524229075), below 4 (MAX_EFFECT 5.165289256) and below 4 (MAX_EFFECT 6.451612903).
Take `Cn1ncc2c(Nc3ccc(F)c(F)c3)nc(Nc3ccc(F)c(F)c3)nc21`: the PXC50 (MAX_EFFECT 4.405286344) is below 4, the PXC50 (MAX_EFFECT 13.01652893) was below 4 and the PXC50 (MAX_EFFECT 15.66731141) was below 4.
As for `Cn1ncc2c(NCCO)nc(Nc3ccncc3)nc21`, the PXC50 is, setting by setting: (MAX_EFFECT 4.449648712) below 4; (MAX_EFFECT 5.518763797) below 4; (MAX_EFFECT -0.37037037) below 4.
As to `CCC(C)NC(=O)c1ccc(-c2ccco2)[nH]c1=O` (stereo unspecified), the PXC50 is below 4 (MAX_EFFECT 4.72854641), below 4 (MAX_EFFECT 5.442176871) and below 4 (MAX_EFFECT 7.971014493).
As to `Cn1ncc2c(Nc3ccc(F)c(F)c3)nc(NCCO)nc21`, the PXC50 runs as follows: (MAX_EFFECT 4.750593824) below 4; (MAX_EFFECT 5.660377358) below 4; (MAX_EFFECT 14.59227468) below 4.
For `Cn1ncc2c(NCCO)nc(Nc3cccc(O)c3)nc21`, the PXC50 by setting is: (MAX_EFFECT 5.386416862) below 4; (MAX_EFFECT 6.072106262) below 4; (MAX_EFFECT 8.167770419) below 4.
Consider `O=S(=O)(NCC1CC1)c1cccnc1Nc1cccc(C(F)(F)F)c1`, for which the PXC50 reads like this: (MAX_EFFECT 6.072106262) below 4; (MAX_EFFECT 13.21585903) below 4; (MAX_EFFECT 16.32231405) below 4.
Take `OCCNc1nccc(Nc2cccc(F)c2)n1`: the PXC50 is below 4 (MAX_EFFECT 6.168224299), below 4 (MAX_EFFECT 6.404958678) and below 4 (MAX_EFFECT 9.691629956).
In the case of `OCCCNc1nccc(Nc2cccc(C(F)(F)F)c2)n1`, the PXC50 reads like this: (MAX_EFFECT 6.834532374) below 4; (MAX_EFFECT 6.86695279) below 4; (MAX_EFFECT 9.976247031) below 4.
As to `Cn1ncc2c(NCCO)nc(Nc3ccc(O)cc3)nc21`, the PXC50 runs as follows: (MAX_EFFECT 7.728337237) below 4; (MAX_EFFECT 8.34914611) below 4; (MAX_EFFECT 13.02428256) below 4.
For `Cn1ncc2c(NCCO)nc(NCc3cccnc3)nc21`, the PXC50 is below 4 (MAX_EFFECT 7.969639469), below 4 (MAX_EFFECT 8.113207547) and below 4 (MAX_EFFECT 12.78538813).
For `NS(=O)(=O)c1cccnc1Nc1cccc(C(F)(F)F)c1`, the PXC50 was below 4 (MAX_EFFECT 8.810572687), below 4 (MAX_EFFECT 8.888888889) and below 4 (MAX_EFFECT 15.90909091).

For the origin of these results see ChEMBL document CHEMBL3988442, “University of Dundee, Small-Polar-MMV Screening Library” (2021).
